According to PubChem BioAssay (NCI):
This is part of a sample that, as a whole, favours compounds with a hit. Of some 83,000 tested, about 20% had one in any assay.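 Testing used 96-well plates and a 48-hour single-concentration exposure. Example: -40 means 40% of the starting cells died.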 The source made the active and inactive calls. How the source made its calls: active means growth percent below 10; inactive means the rest.

Experiments:
Assay in all cases: NCI-60 one-dose screen, 48 h (100 = growth as untreated, 0 = no growth, -100 = all killed)
Conditions in all cases: 10 µM unless noted
DU-145 prostate = tested on: DU-145 prostate
K-562 leukemia = tested on: K-562 leukemia
MALME-3M melanoma = tested on: MALME-3M melanoma
MDA-MB-231 breast = tested on: MDA-MB-231 breast
RXF 393 renal = tested on: RXF 393 renal
SF-268 CNS = tested on: SF-268 CNS
SF-295 CNS = tested on: SF-295 CNS
SF-539 CNS = tested on: SF-539 CNS
UACC-257 melanoma = tested on: UACC-257 melanoma
M14 melanoma = tested on: M14 melanoma
HCT-15 colon = tested on: HCT-15 colon
HT29 colon = tested on: HT29 colon
SNB-75 CNS = tested on: SNB-75 CNS
SNB-19 CNS = tested on: SNB-19 CNS
U251 CNS = tested on: U251 CNS
PC-3 prostate = tested on: PC-3 prostate
SK-MEL-5 melanoma = tested on: SK-MEL-5 melanoma
UACC-62 melanoma = tested on: UACC-62 melanoma
LOX IMVI melanoma = tested on: LOX IMVI melanoma
SK-MEL-28 melanoma = tested on: SK-MEL-28 melanoma

Measured: growth

CCn1cc(C(=O)O)c(=O)c2cc(F)c(N3CCN(CC(=O)Nc4ccc(/C(C)=N/OC)cc4)CC3)cc21
inactive: DU-145 prostate 104% | K-562 leukemia 92.5% | MALME-3M melanoma 103% | MDA-MB-231 breast 85.9% | RXF 393 renal 100% | SF-268 CNS 94.1% | SF-295 CNS 92.3% | SF-539 CNS 92.7% | UACC-257 melanoma 91.3% | M14 melanoma 99.4% | HCT-15 colon 90.5% | HT29 colon 94% | SNB-75 CNS 76.8% | SNB-19 CNS 91.7% | U251 CNS 94.3% | PC-3 prostate 85.5% | SK-MEL-5 melanoma 96.4% | UACC-62 melanoma 90.5% | LOX IMVI melanoma 80% | SK-MEL-28 melanoma 100%

CCCn1c2cc(OCc3cn(-c4ccc(Cl)cc4)nn3)ccc2c2ccnc(C)c21
inactive: DU-145 prostate 95.7% | K-562 leukemia 34.9% | MALME-3M melanoma 98.7% | MDA-MB-231 breast 64.6% | RXF 393 renal 73% | SF-268 CNS 95.1% | SF-295 CNS 81.6% | SF-539 CNS 87.3% | UACC-257 melanoma 61% | M14 melanoma 76.4% | HCT-15 colon 67.6% | HT29 colon 30.7% | SNB-75 CNS 92.5% | SNB-19 CNS 80.6% | U251 CNS 47.5% | PC-3 prostate 71.2% | SK-MEL-5 melanoma 70.6% | UACC-62 melanoma 74.9% | LOX IMVI melanoma 65.1% | SK-MEL-28 melanoma 92.3%

O=C(CCc1nnco1)c1nc2ccc([N+](=O)[O-])cc2[nH]1
inactive: DU-145 prostate 107% | K-562 leukemia 113% | MALME-3M melanoma 105% | MDA-MB-231 breast 90.5% | RXF 393 renal 117% | SF-268 CNS 102% | SF-295 CNS 102% | SF-539 CNS 104% | UACC-257 melanoma 112% | M14 melanoma 103% | HCT-15 colon 105% | HT29 colon 103% | SNB-75 CNS 104% | SNB-19 CNS 108% | U251 CNS 107% | PC-3 prostate 96.1% | SK-MEL-5 melanoma 109% | UACC-62 melanoma 96.7% | LOX IMVI melanoma 93.2% | SK-MEL-28 melanoma 111%

CCCCc1ccc(N=Nc2ccc(OCC[N+](C)(C)C)cc2)cc1
inactive: DU-145 prostate 60.5% | K-562 leukemia 44.5% | MALME-3M melanoma 69.4% | MDA-MB-231 breast 38.5% | RXF 393 renal 22.9% | SF-268 CNS 26.9% | SF-295 CNS 32.9% | SF-539 CNS 35.9% | UACC-257 melanoma 71.4% | M14 melanoma 25.8% | HCT-15 colon 61% | HT29 colon 26.3% | SNB-75 CNS 15.4% | PC-3 prostate 24.2% | SK-MEL-5 melanoma 89.4% | UACC-62 melanoma 53.9% | LOX IMVI melanoma 33.6% | SK-MEL-28 melanoma 88.9%
active: SNB-19 CNS 1.8% | U251 CNS -51.1%

COc1cc(-c2csc(NC(=O)Nc3ccc(C(F)(F)F)cc3)n2)cc(OC)c1OC
active: K-562 leukemia 7.21% | MALME-3M melanoma -12.1% | MDA-MB-231 breast -14.3% | RXF 393 renal -4.21% | SF-295 CNS -12.4% | UACC-257 melanoma -18.1% | M14 melanoma 5.54% | HT29 colon 3.06% | SNB-75 CNS -12.1% | U251 CNS 6.12% | PC-3 prostate 3.3% | SK-MEL-5 melanoma -54.7% | UACC-62 melanoma -0.579% | LOX IMVI melanoma 4.24%
inactive: DU-145 prostate 20.8% | SF-268 CNS 29.1% | SF-539 CNS 16% | HCT-15 colon 10.6% | SNB-19 CNS 14.1% | SK-MEL-28 melanoma 16.3%

O=C1CCc2ccccc2N1
inactive: DU-145 prostate 103% | K-562 leukemia 90.2% | MALME-3M melanoma 88.5% | MDA-MB-231 breast 110% | RXF 393 renal 111% | SF-268 CNS 97.4% | SF-295 CNS 107% | SF-539 CNS 105% | UACC-257 melanoma 106% | M14 melanoma 99.2% | HCT-15 colon 103% | HT29 colon 102% | SNB-75 CNS 78.1% | SNB-19 CNS 96.2% | U251 CNS 102% | PC-3 prostate 102% | SK-MEL-5 melanoma 98.9% | UACC-62 melanoma 97.6% | LOX IMVI melanoma 94.4% | SK-MEL-28 melanoma 104%

[2H]c1cc2c(c([2H])c1F)/C(=C/c1[nH]c(C)c(C(=O)NCCN(CC)CC)c1C)C(=O)N2
inactive: DU-145 prostate 34.6% | K-562 leukemia 55.3% | MALME-3M melanoma 10.8% | MDA-MB-231 breast 67.7% | RXF 393 renal 25% | SF-268 CNS 57.7% | SF-295 CNS 85.1% | SF-539 CNS 45.3% | UACC-257 melanoma 69.2% | M14 melanoma 20.6% | HCT-15 colon 29.9% | HT29 colon 19% | SNB-75 CNS 50.4% | SNB-19 CNS 85.4% | U251 CNS 66.5% | PC-3 prostate 28.3% | SK-MEL-5 melanoma 51% | UACC-62 melanoma 67% | LOX IMVI melanoma 26.5% | SK-MEL-28 melanoma 64.7%
